From PubChem BioAssay (Tox21)
“And” between values parts separate entries of the source, which are not always exact repeats. Equal values may be shown once. Records with an inconclusive call do not appear. Some structures have more than one record in an assay (separate samples or runs), and their calls can disagree. The source made the active and inactive calls. Unless noted, the call rests on the fitted dose curve; in most records, active means well fitted curve in the direction sought with a large enough effect in the repeat runs; inconclusive means weak or mixed curves; inactive means no such curve, though single readings can be large; an effect the other way counts as inactive or inconclusive.

Columns and labels:
[1] = qHTS assay to identify small molecule HDAC inhibitors (AID 1259364); further: potency means the concentration at half of the fitted maximal effect;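 further: wild-type HCT-116 cells with endogenous class I/II HDAC activity; nearly all actives have a fitted effect of over 45% in size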
How it was run: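 HCT-116 (wild type), 1,500 cells/well, overnight; compound 2 hr 37C 5% CO2; HDAC-Glo I/II reagent 30 min RT; luminescence readout.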

[2] = qHTS assay to identify small molecule antagonists of the sonic hedgehog signaling (Shh) pathway - cell viability counter screen (AID 1259367); further: nearly all actives have a fitted effect of over 55% in size
How it was run: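 Fluorescence read-out (CellTiter-Fluor, 1 hr at 37C) taken after 23 hr compound treatment of 3T3 Gli1-Luc cells stimulated with conditioned medium. Cells were seeded at 2,000 per well and pre-incubated 4 hr.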

[3] = qHTS assay to identify small molecule agonists of the sonic hedgehog signaling (Shh) pathway (AID 1259368; calls by dose curve;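 further: NIH/3T3-derived 3T3Gli1-Luc cells carrying a stable Gli1-driven firefly luciferase reporter; series mostly up to about 92 µM; nearly all actives have a fitted effect of over 15% in size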)
How it was run: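 Read-out: firefly luciferase luminescence from a Gli1 response element reporter stably integrated in NIH/3T3-derived 3T3Gli1-Luc cells, measured 30 min at room temperature after reagent addition. Compound exposure lasted 24 hr at 37 C, 5% CO2.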

[4] = qHTS assay to identify small molecule antagonists of the sonic hedgehog signaling (Shh) pathway (AID 1259369; calls by dose curve; further: nearly all actives have a fitted effect of over 45% in size; further: potency means the concentration at half of the fitted maximal effect)
How it was run: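 Luminescence readout: firefly Luc under Gli1 response element in 3T3Gli1-Luc cells (NIH/3T3 clone). Antagonist mode, stimulation by conditioned medium; compound exposure 24hr at 37 C, 5% CO2.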

[5] = target: Estrogen receptor beta (Homo sapiens) (UniProt Q92731); assay: qHTS assay to identify small molecule agonists of the estrogen receptor beta (ER-beta) signaling pathway (AID 1259377; active means well fitted activation curve with a large enough effect in the signal ratio in the repeat runs, not every such curve was filed as active; the % refers to the signal ratio; further: potency means the concentration at half of the fitted maximal effect)
How it was run: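 Agonist mode cell assay in GripTite HEK293T cells expressing an ER-beta fusion that drives beta-lactamase from an Upstream Activator Sequence; 16 hr compound exposure at 37C, then 2 h LiveBLAzer B/G FRET substrate at room temperature, fluorescence read-out.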

[6] = target: Estrogen receptor beta (Homo sapiens) (UniProt Q92731); assay: qHTS assay to identify small molecule antagonists of the estrogen receptor beta (ER-beta) signaling pathway (AID 1259378; active means well fitted inhibition curve with a large enough effect in the signal ratio in the repeat runs, not every such curve was filed as active; the % refers to the signal ratio)
How it was run: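 ER-beta-UAS-bla HEK293T cells in 2% charcoal-stripped FBS medium treated with compound plus 1nM final 17-beta-estradiol for 16 hr at 37C. Beta-lactamase reporter read by FRET substrate fluorescence after 2 hours at room temperature.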

[7] = qHTS assay to identify small molecule agonists of the androgen receptor (AR) signaling pathway in the presence of an antagonist - cell viability counter screen (AID 1259379);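 further: MDA-kb2 human breast cancer cells carrying an MMTV luciferase reporter; series mostly up to about 92 µM; nearly all actives have a fitted effect of over 25% in size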
How it was run: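 Viability counter screen: CellTiter-Fluor fluorescence, measured in the same wells as the luciferase read-out. MDA-kb2 cells, 3,000/well, with nilutamide at 3.0uM final and compounds at 15 concentrations, 16 hr at 37C, 0% CO2.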

[8] = qHTS assay to identify small molecule agonists of the estrogen receptor beta (ER-beta) signaling pathway - cell viability counter screen (AID 1259380); further: nearly all actives have a fitted effect of over 30% in size; further: potency means the concentration at half of the fitted maximal effect
How it was run: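 Luminescence read-out (CellTiter-Glo, 30 min, room temp) taken in the same wells as the beta-lactamase reporter assay; ER-beta-UAS-bla HEK293T cells exposed to DMSO-dissolved compounds for 16 hr at 37C in 2% charcoal-stripped FBS medium.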

[9] = qHTS assay to identify small molecule antagonists of the estrogen receptor beta (ER-beta) signaling pathway - cell viability counter screen (AID 1259382); further: nearly all actives have a fitted effect of over 55% in size; further: potency means the concentration at half of the fitted maximal effect
How it was run: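 Luminescent ATP read-out (CellTiter-Glo, 30 min, RT) taken in the same wells as the bla reporter assay. HEK293T ER-beta-UAS-bla cells in 2% charcoal-stripped FBS were exposed to compounds with 1nM E2 for 16 hr at 37C.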

[10] = qHTS assay to identify small molecule agonists of the estrogen receptor alpha (ER-alpha) signaling pathway in the presence of an antagonist - cell viability counter screen (AID 1259386);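 further: series mostly up to about 92 µM; cells exposed to compounds for 22 h at 37 °C before the viability read; nearly all actives have a fitted effect of over 30% in size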
How it was run: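 Read-out: CellTiter-Fluor fluorescence after 1hr reagent incubation, measured in the same wells as the luciferase readout. VM7Luc4E2 cells were exposed to 15 compound concentrations with 10.0nM ICI-182,780 for 22hr at 37C.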

[11] = target: Progesterone receptor (Homo sapiens) (UniProt P06401); assay: qHTS assay to identify small molecule agonists of the progesterone receptor (PR) signaling pathway (AID 1346784; calls by dose curve; further: nearly all actives have a fitted effect of over 30% in size)
How it was run: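 Cells (PR-UAS-bla HEK 293T, GripTite) were plated in assay medium containing 2% charcoal-stripped FBS and incubated 6 hr. Test compounds in DMSO were added for 16 hr at 37C. FRET substrate was then loaded for 2 hr at room temperature before fluorescence reading.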

[12] = target: Progesterone receptor (Homo sapiens) (UniProt P06401); assay: qHTS assay to identify small molecule antagonists of the progesterone receptor (PR) signaling pathway (AID 1346795; active means well fitted inhibition curve with a large enough effect in the signal ratio in the repeat runs, not every such curve was filed as active; the % refers to the signal ratio; further: potency means the concentration at half of the fitted maximal effect)
How it was run: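 Antagonist mode: compounds tested against 1 nM (final) promegestone stimulation in HEK293T cells expressing PR-UAS-bla reporter, 16 hr at 37C, 5% CO2; beta-lactamase activity detected via B/G FRET substrate after 2 hr at room temperature.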

[13] = qHTS assay to identify small molecule HDAC inhibitors - cell viability counter screen (AID 1259365); further: series mostly up to about 92 µM; nearly all actives have a fitted effect of over 50% in size
How it was run: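 Counter screen in wild-type HCT-116 cells: compounds dissolved in DMSO are pin-transferred onto overnight-plated cells and left 2hr at 37C. ATP-based CellTiter-Glo luminescence then measures viable cells.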

[14] = qHTS assay to identify small molecule agonists of the sonic hedgehog signaling (Shh) pathway - cell viability counter screen (AID 1259366); further: nearly all actives have a fitted effect of over 50% in size
How it was run: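 Cells are plated at 2,000 per well and left 4hr at 37C, 5% CO2 before compound addition. After 23hr of treatment, CellTiter-Fluor reagent is added for 1hr at 37C and fluorescence is measured.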

[15] = qHTS assay to identify small molecule agonists or antagonists of the thyroid stimulating hormone receptor (TSHR) signaling pathway - wild type cell line counter screen (AID 1259384; calls by dose curve)
How it was run: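 Wild-type Hek293 cells, 800/well, 18 h at 37C, then compound with Ro20-1724 for 30 min RT. cAMP by HTRF (cAMP-d2/anti-cAMP cryptate), 1 h RT, fluorescence read. 15 concentrations, triplicates.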

[16] = target: Thyrotropin receptor (Homo sapiens) (UniProt P16473); assay: qHTS assay to identify small molecule antagonists of the thyroid stimulating hormone receptor (TSHR) signaling pathway (AID 1259385; calls by dose curve; further: nearly all actives have a fitted effect of over 20% in size)
How it was run: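 TSHR-HEK293 cells (800/well) plated 18 h, then compounds with Ro20-1724 and TSH at 1.5 ng/mL final, 30 min at room temperature. cAMP quantified by HTRF (cAMP-d2/anti-cAMP-cryptate, 1 h); 15 concentrations in triplicate.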

[17] = target: Androgen receptor (Homo sapiens) (UniProt P10275); assay: qHTS assay to identify small molecule agonists of the androgen receptor (AR) signaling pathway in the presence of an antagonist (AID 1259381; calls by dose curve; further: nearly all actives have a fitted effect of over 15% in size)
How it was run: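 Luciferase read-out (ONE-Glo, 30min room temperature) in MDA-kb2 MMTV-reporter cells; agonist mode run in presence of AR antagonist nilutamide, 3.0uM final. Compounds tested as 15-point series, 16hr exposure at 37C, 0% CO2.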

[18] = qHTS assay to identify small molecule phospholipidosis (PLD) inducers (AID 1259344; active means well fitted curve in the direction sought with a large enough effect; an effect the other way counts as inactive or inconclusive)
How it was run: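 Read-out is LipidTOX Red fluorescence (ex 595/em 615) imaged in HepG2 cells after 24 h compound exposure at 37 C, with Hoechst nuclear counterstain (ex 352/em 461) allowing per-cell normalisation.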
On the % scale 0 is the no-effect control and ±100 the full control effect.

Chain of Thyrotropin receptor (Homo sapiens) (P16473 whole entry, looked up): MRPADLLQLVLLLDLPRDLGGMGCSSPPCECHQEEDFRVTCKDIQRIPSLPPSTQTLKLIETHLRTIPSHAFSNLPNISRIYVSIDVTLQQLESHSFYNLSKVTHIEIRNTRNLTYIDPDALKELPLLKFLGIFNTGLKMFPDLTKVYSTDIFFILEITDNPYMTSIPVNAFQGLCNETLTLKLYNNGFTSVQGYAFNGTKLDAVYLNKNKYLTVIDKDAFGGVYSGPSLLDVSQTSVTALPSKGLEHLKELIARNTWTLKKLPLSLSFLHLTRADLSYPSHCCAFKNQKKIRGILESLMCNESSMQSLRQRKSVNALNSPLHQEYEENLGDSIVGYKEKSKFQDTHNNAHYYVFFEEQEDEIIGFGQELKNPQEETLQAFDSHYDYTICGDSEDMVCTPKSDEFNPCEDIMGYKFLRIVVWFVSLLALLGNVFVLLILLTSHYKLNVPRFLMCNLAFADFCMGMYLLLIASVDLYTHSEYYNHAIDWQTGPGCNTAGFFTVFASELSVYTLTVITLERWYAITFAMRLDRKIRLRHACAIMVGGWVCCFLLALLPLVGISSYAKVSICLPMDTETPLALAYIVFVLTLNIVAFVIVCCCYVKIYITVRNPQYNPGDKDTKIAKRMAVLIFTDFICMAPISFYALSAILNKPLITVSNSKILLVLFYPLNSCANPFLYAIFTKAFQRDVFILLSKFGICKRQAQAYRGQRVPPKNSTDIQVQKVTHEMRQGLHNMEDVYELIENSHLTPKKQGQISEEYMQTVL
Chain of Progesterone receptor (Homo sapiens) (P06401 whole entry, looked up): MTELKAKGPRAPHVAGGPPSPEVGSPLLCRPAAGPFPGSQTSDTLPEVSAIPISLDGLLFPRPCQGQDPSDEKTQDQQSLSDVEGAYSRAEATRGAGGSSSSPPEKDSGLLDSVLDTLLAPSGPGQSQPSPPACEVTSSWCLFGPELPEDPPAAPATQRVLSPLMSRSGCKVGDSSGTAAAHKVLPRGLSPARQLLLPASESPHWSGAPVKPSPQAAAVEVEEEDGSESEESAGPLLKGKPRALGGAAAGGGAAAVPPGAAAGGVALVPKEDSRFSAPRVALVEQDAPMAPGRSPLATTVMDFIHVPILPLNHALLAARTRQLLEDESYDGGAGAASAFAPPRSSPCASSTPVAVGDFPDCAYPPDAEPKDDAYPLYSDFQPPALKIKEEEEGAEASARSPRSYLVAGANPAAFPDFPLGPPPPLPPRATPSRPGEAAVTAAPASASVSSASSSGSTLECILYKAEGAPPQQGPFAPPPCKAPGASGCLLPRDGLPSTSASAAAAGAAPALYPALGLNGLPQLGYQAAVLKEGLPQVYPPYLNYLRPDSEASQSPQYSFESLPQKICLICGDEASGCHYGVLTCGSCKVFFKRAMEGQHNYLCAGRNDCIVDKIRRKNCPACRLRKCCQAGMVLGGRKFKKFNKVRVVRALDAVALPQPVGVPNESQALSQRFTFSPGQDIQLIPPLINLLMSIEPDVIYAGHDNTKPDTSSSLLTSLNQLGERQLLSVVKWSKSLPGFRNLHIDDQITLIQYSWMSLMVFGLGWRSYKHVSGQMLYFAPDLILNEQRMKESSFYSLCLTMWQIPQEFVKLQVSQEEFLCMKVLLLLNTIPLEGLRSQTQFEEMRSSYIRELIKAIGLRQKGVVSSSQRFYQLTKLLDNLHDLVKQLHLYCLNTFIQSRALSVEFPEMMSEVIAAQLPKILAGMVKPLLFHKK
Chain of Androgen receptor (Homo sapiens) (P10275 whole entry, looked up): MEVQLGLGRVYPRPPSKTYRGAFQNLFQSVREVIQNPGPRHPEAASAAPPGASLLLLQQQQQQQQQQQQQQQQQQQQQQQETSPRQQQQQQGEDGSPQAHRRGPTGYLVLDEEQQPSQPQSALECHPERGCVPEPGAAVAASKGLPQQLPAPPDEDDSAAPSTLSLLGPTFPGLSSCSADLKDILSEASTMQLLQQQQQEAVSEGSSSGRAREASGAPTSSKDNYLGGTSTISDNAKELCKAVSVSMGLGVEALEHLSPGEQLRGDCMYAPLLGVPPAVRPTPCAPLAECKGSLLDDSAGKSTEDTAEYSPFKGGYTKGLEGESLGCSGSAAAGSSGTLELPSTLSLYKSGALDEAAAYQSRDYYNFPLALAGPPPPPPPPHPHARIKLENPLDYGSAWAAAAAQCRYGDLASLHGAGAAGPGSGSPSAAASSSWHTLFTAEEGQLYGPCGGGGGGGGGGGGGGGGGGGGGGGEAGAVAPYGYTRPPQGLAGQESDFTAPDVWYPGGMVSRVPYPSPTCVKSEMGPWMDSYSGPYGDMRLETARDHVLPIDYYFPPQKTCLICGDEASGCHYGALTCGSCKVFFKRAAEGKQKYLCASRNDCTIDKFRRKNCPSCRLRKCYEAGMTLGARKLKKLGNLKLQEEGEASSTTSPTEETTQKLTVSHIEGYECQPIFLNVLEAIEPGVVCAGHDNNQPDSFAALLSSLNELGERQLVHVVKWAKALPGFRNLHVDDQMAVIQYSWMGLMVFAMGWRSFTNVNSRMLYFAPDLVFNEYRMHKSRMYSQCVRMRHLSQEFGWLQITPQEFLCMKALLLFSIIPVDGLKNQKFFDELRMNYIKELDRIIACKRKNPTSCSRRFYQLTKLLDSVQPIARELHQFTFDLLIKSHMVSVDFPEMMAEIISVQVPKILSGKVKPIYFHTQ
Chain of Estrogen receptor beta (Homo sapiens) (Q92731 whole entry, looked up, the tested form may be a part): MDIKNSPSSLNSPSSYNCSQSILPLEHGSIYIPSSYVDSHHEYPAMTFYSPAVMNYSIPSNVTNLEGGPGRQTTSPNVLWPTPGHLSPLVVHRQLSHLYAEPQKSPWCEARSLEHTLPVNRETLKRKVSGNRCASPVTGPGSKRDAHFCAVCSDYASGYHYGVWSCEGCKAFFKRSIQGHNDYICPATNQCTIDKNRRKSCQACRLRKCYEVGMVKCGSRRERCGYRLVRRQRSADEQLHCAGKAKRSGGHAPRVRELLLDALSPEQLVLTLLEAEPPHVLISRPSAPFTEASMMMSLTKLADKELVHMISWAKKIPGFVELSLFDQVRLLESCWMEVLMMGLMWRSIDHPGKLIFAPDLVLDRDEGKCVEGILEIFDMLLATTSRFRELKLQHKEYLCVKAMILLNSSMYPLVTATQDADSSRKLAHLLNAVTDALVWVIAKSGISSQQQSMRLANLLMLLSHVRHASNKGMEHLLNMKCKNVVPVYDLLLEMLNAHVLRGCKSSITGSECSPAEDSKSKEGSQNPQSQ

CC(C)(C)OOC(=O)c1ccccc1
inactive: Potency [1] | Potency [2] | outcome [3] | Potency [4] | outcome [6] | outcome [7] | Potency [8] | Potency [9] | outcome [10] | outcome [11] | Potency [12]
61.2 µM (active) and inactive: Potency [5]

CC(C)C#N
inactive: outcome [13] | Potency [14] | Potency [2] | outcome [3] | Potency [4] | outcome [7] | Potency [8] | Potency [9] | outcome [15] | Potency [16] | outcome [10] | outcome [11] | Potency [12]

C=CCO
inactive: outcome [13] | Potency [14] | Potency [2] | outcome [3] | Potency [4] | outcome [7] | Potency [9] | outcome [15] | Potency [16] | outcome [10] | outcome [11] | Potency [12]
28.5 µM (active) and inactive: Potency [1]

CCNc1nc(NC(C)C)nc(SC)n1
inactive: Potency [2] | Potency [4] | Potency [5] | outcome [6] | outcome [7] | outcome [17] | Potency [9] | outcome [15] | Potency [16] | outcome [10] | outcome [11] | Potency [12]

CN(C)N=O
inactive: Potency [1] | outcome [13] | Potency [14] | Potency [2] | outcome [3] | Potency [4] | Potency [5] | outcome [6] | outcome [7] | Potency [8] | Potency [9] | outcome [10] | outcome [11] | Potency [12]

C#CC(C)(C)NC(=O)c1cc(Cl)cc(Cl)c1
inactive: outcome [13] | Potency [2] | outcome [3] | Potency [4] | outcome [7] | Potency [9] | outcome [15] | Potency [16] | outcome [10] | outcome [11] | Potency [12]

CCCCCCCCCCCC#N
inactive: Potency [1] | outcome [13] | Potency [2] | Potency [4] | Potency [5] | outcome [6] | outcome [7] | Potency [8] | Potency [9] | outcome [15] | Potency [16] | outcome [10] | outcome [11] | Potency [12]

Clc1cccc(Cl)c1Cl
inactive: Potency [2] | outcome [3] | Potency [4] | outcome [7] | Potency [9] | outcome [15] | Potency [16] | outcome [10] | outcome [11] | Potency [12]

CC(C)(C)C(O)(CCc1ccc(Cl)cc1)Cn1cncn1 (centres undefined)
active: Potency [12] 17.4 µM and 24.3 µM
inactive: outcome [13] | Potency [14] | Potency [2] | outcome [3] | outcome [7] | Potency [9] | outcome [15] | Potency [16] | outcome [10] | outcome [11]

OCCN(CCO)CCO
inactive: PLD induction [18] 10.3% [at 7.66 µM] | Potency [1] | outcome [13] | Potency [2] | outcome [3] | Potency [4] | outcome [7] | Potency [9] | outcome [15] | Potency [16] | outcome [10] | outcome [11] | Potency [12]

O=c1ccc(=O)[nH][nH]1
inactive: Potency [1] | outcome [13] | Potency [14] | Potency [2] | outcome [3] | Potency [4] | outcome [7] | Potency [8] | outcome [17] | Potency [9] | outcome [15] | Potency [16] | outcome [10] | outcome [11] | Potency [12]

Clc1ccccc1Cl
inactive: outcome [18] | Potency [1] | outcome [13] | Potency [14] | Potency [2] | outcome [3] | Potency [4] | Potency [5] | outcome [6] | outcome [7] | Potency [8] | Potency [9] | outcome [15] | Potency [16] | outcome [10] | outcome [11] | Potency [12]

O=c1[nH]c(=O)[nH]c(=O)[nH]1
inactive: Potency [1] | outcome [13] | Potency [14] | Potency [2] | outcome [3] | Potency [4] | Potency [5] | outcome [6] | outcome [7] | Potency [8] | outcome [17] | Potency [9] | outcome [15] | Potency [16] | outcome [10] | outcome [11] | Potency [12]

NCC(O)c1ccc(O)cc1 (centres undefined)
inactive: outcome [18] | Potency [1] | outcome [13] | Potency [14] | Potency [2] | Potency [4] | Potency [5] | outcome [6] | outcome [7] | Potency [8] | Potency [9] | outcome [15] | Potency [16] | outcome [10] | outcome [11] | Potency [12]

C[C@]12CC[C@H]3[C@@H](CC[C@@]45O[C@@H]4C(O)=C(C#N)C[C@]35C)[C@@H]1CC[C@@H]2O
active: Potency [4] 27.3 µM and 13.3 µM
inactive: outcome [18] | Potency [1] | Potency [2] | outcome [3] | outcome [6] | outcome [7] | Potency [8] | Potency [9] | outcome [15] | Potency [16] | outcome [10] | outcome [11]

CCc1cccc(C)c1N(C(=O)CCl)C(C)COC (centres undefined)
inactive: outcome [13] | Potency [14] | Potency [2] | Potency [4] | Potency [5] | outcome [7] | Potency [9] | outcome [15] | Potency [16] | outcome [10] | outcome [11]

CCC[N+](=O)[O-]
inactive: Potency [1] | outcome [13] | Potency [14] | Potency [2] | Potency [4] | Potency [5] | outcome [6] | outcome [7] | outcome [15] | Potency [16] | outcome [10]
8.48 µM (active) and inactive: Potency [8] | Potency [12]
23.9 µM (active) and inactive: Potency [9]

O=[N+]([O-])c1ccc(Oc2ccc(Cl)cc2Cl)cc1
active: Potency [12] 15.4 µM and 9.69 µM
61.4 µM (active) and inactive: Potency [5]
inactive: Potency [1] | Potency [2] | Potency [4] | outcome [6] | outcome [7] | Potency [8] | Potency [9] | outcome [15] | Potency [16] | outcome [10] | outcome [11]
